In PubChem BioAssay (NCI):
This is part of a sample that, as a whole, favours compounds with a hit. Of some 83,000 tested, about 20% had one in any assay.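 A percent growth of 40 corresponds to 60% growth inhibition; 0 means no net growth; -100 means all cells died. Active threshold: below 10.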 A number with no mark means an inactive call. Calls of active or inactive are those of the source.

What was measured:
Assay in all cases: NCI-60 one-dose screen, 48 h (100 = growth as untreated, 0 = no growth, -100 = all killed)
HCT-15 colon = details: 10 µM unless noted
SNB-75 CNS = details: 10 µM unless noted
SNB-19 CNS = details: 10 µM unless noted
U251 CNS = details: 10 µM unless noted
PC-3 prostate = details: 10 µM unless noted
SK-MEL-5 melanoma = details: 10 µM unless noted
UACC-62 melanoma = details: 10 µM unless noted
LOX IMVI melanoma = details: 10 µM unless noted
SK-MEL-28 melanoma = details: 10 µM unless noted
EKVX NSCLC = details: 10 µM unless noted
SN12C renal = details: 10 µM unless noted
UO-31 renal = details: 10 µM unless noted
TK-10 renal = details: 10 µM unless noted
ACHN renal = details: 10 µM unless noted
CAKI-1 renal = details: 10 µM
CCRF-CEM leukemia = details: 10 µM unless noted
MOLT-4 leukemia = details: 10 µM unless noted
SK-MEL-2 melanoma = details: 10 µM unless noted
A498 renal = details: 10 µM unless noted
HT29 colon = details: 10 µM unless noted

| Compound | growth (HCT-15 colon) | growth (SNB-75 CNS) | growth (SNB-19 CNS) | growth (U251 CNS) | growth (PC-3 prostate) | growth (SK-MEL-5 melanoma) | growth (UACC-62 melanoma) | growth (LOX IMVI melanoma) | growth (SK-MEL-28 melanoma) | growth (EKVX NSCLC) | growth (SN12C renal) | growth (UO-31 renal) | growth (TK-10 renal) | growth (ACHN renal) | growth (CAKI-1 renal) | growth (CCRF-CEM leukemia) | growth (MOLT-4 leukemia) | growth (SK-MEL-2 melanoma) | growth (A498 renal) | growth (HT29 colon) |
| --- | --- | --- | --- | --- | --- | --- | --- | --- | --- | --- | --- | --- | --- | --- | --- | --- | --- | --- | --- | --- |
| O=C1Nc2ccc(Cl)cc2/C1=C/c1ccc(OCc2ccc(Br)cc2F)cc1 | 102% | 100% | 100% | 97.4% | 93% | 92.6% | 93.6% | 92.7% | 105% | 97.5% | 103% | 84.4% | 116% | 103% | 84.3% | 94.2% | 98.9% |  |  |  |
| O=C1Nc2ccc(Br)cc2/C1=N\c1nnc(-c2ccc(Cl)cc2)o1 | 24.2% | 46.8% | 72% | 60.5% | 80.1% | 77.2% | 60.1% |  | 70.8% | 72.5% | 85.7% | 62.3% | 187% | 74.9% | 59% | 35.7% | 36.6% | 87.6% | 69.4% |  |
| CS(=O)c1nccc(-c2c(-c3ccc(F)c(OCCc4ccccc4)c3)nc3sccn23)n1 (stereo unspecified) | 65.4% | 106% | 86.6% | 106% | 64.6% | 100% | 93.8% | 72.1% | 87.8% | 99.9% | 93.7% | 52.7% | 105% | 72.8% | 84.8% | 49.8% |  |  | 92.6% |  |
| CC[C@]12C=CCN3CC[C@]4(C(=C(C(=O)OC)C1)Nc1cc5c(cc14)[C@@H]1[C@H](O5)[C@@H](O)[C@@]4(CC)CC(C(=O)OC)=C5Nc6cc(OC)ccc6[C@@]56CCN1[C@@H]46)[C@@H]32 |  | 21.1% | 3.1% (active) | 3.18% (active) | 9.02% (active) | -2.36% (active) | 8.98% (active) | -85.9% (active) | 1.92% (active) | 19.1% | 16.4% | 11.9% | 14.1% | -42.5% (active) | 2.12% (active) | 5.92% (active) |  | 32.1% | -65.9% (active) | 2.83% (active) |
| Cc1cc(NS(=O)(=O)c2ccc(-c3cnc(C4CC4)o3)cc2)ccc1I | 30.5% |  | 40.1% | 30.1% | 22.7% | 31.5% | 30.3% |  | 62% | 42.6% | 43.5% | 48.7% | 75.6% | 45.1% | 39.3% | 19.1% | 40.8% | 63.3% |  |  |
| CC(=O)c1sc(Nc2cccc(Nc3nc(C)c(C)s3)c2)nc1C | 44.9% | 62.9% | 90.9% | 65.7% | 51.3% | 55.8% | 48.8% | 48.1% | 71.5% | 68.8% | 55% | 32.2% | 53.6% | 36.5% | 28.1% | 61.2% | 38.3% |  | 27.7% |  |
| COc1ccc2c(c1)oc1c3[nH]c4ccccc4c3c3c(c21)C(=O)N(O)C3=O | 50.5% | 39.7% | 32.6% | 15.7% | 45.4% | -22.1% (active) | 12.4% | -76% (active) | 76.3% | 92.5% | 40.5% | 22.4% | 119% | 11.5% | 19.6% | 6.73% (active) | -2.02% (active) | 70.8% | -1.48% (active) |  |
| CN1C(=O)N(C)C2C1NN=c1s/c(=C\c3ccccn3)c(=O)n12 (stereo unspecified) | 79.4% | 93% | 96.8% | 101% | 94.8% | 102% | 90.6% | 100% | 107% | 99.4% | 98.8% | 91.3% | 104% | 104% | 100% | 101% | 107% | 103% | 105% |  |
| O=C1c2c(c3c4cc(O)ccc4oc3c3[nH]c4ccccc4c23)C(=O)N1O | 15.2% | -8.52% (active) | 16.4% | -3.58% (active) | 12.8% |  | -53.6% (active) | -67.8% (active) | 19.4% | 66.6% | 17.1% | -40.1% (active) | 31.1% | -5.43% (active) | -16.5% (active) | 1.62% (active) | 4.76% (active) | -71.6% (active) | -9.95% (active) |  |
| COc1ccc2c(C3=C(c4cn(C)c5ccccc45)C(=O)NC3=O)coc2c1 | 20% | 17.6% | 37.9% | 15.8% | 21.9% | 42.4% | 29.5% | 34.8% | 65.2% | 50.7% | 32.3% | 37.8% | 79.4% | 37.4% | 42% | 18.8% |  |  | 34.9% |  |
| O=C(CCCCCCN1CC(=O)N2[C@@H](c3ccccc3)c3[nH]c4ccccc4c3C[C@H]2C1=O)NO | 91.4% |  | 67.1% | 51.7% | 59.6% | 41.7% | 18.8% | 30.8% | 47% | 84.3% | 78.4% |  | 69.4% | 87.3% | 65.5% | 24.5% | 20.9% | 68.4% | 87.1% |  |
| COc1ccc(C2CC(c3ccc(Nc4nc(NCCO)nc(Nc5ccc(Cl)cc5)n4)cc3)=Nc3c(N)nc(N)nc3N2)cc1 (stereo unspecified) | 14.1% | 117% | 76.8% | 66.4% | 63.1% | 59.8% | 107% | 12.9% | 119% | 107% | 85.1% |  | 107% | 90.1% | 61.1% | -17.9% (active) | 3.14% (active) | 89.5% | 42.7% |  |
| COc1ccc(/C=N/Nc2nc(Nc3ccccc3)nc(Nc3ccc(S(N)(=O)=O)cc3)n2)cc1 | 68.2% | 81.9% | 86.3% | 66.8% | 75.8% | 74.6% | 87% | 52.5% | 78.5% | 88.5% | 80.2% | 77.9% | 107% | 75.2% | 76% | 45.9% | 44.5% | 68.9% | 61.7% |  |
